ATXN2 expr inh = inhibitors of ATXN2 expression. HEK-293 ATXN2-luciferase reporter, luminescence, 24 h. Potency, µM (highest dose often 57 µM), for inactives: at the highest dose activity change, negative = inhibition, hits mostly inhibitors. AID 1745845. 0.72% of 360,000 active; further: on the % scale 0 is the no-effect control and ±100 the full control effect; nearly all actives have a fitted effect of over 55% in size
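qHTS (up to 57 uM final) was run with 24 h compound exposure of reporter cells at 37 °C. Each well was multiplexed: SteadyGlo luminescence measured ATXN2-luciferase expression after a fluorogenic Gly-Phe-AFC viability readout (25 uM final).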
RORgamma inh = inhibitors of mouse ROR gamma transcriptional activity; P51450; Drosophila S2 Gal4-RORgamma UAS-luciferase reporter, 20 h; Potency, µM (top dose mostly 53.6 µM), without a hit: top-dose activity change, negative = inhibition, usual class: inhibitors; 5.4% of 310,000 active; AID 2551; further: on the % scale 0 is the no-effect control and ±100 the full control effect; nearly all actives have a fitted effect of over 60% in size
Target sequence (P51450 whole entry, looked up, the tested form may be a part): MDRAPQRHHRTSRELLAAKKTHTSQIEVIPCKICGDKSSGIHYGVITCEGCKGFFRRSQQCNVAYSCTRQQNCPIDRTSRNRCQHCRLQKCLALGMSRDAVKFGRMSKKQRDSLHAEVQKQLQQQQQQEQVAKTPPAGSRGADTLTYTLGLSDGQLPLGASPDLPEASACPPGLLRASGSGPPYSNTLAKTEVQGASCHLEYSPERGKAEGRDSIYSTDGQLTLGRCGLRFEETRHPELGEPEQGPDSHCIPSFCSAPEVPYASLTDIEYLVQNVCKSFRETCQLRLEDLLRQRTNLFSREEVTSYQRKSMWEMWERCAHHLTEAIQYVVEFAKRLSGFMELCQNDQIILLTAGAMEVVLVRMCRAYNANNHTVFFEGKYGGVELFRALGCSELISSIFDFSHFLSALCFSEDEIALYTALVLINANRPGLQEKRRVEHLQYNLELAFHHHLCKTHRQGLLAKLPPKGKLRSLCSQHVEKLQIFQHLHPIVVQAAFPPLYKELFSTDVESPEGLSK
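Using a luciferase readout, inhibitors were identified by reduced reporter activity in Drosophila cells coexpressing a copper-inducible Gal4–ROR gamma fusion and UAS-driven Photinus luciferase, incubated 20 hr after 700 uM copper sulfate.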
HepG2 viability = counter-screen for TGF-b inhibitors: cytotoxicity in HepG2 cells. HepG2 CAGA-GFP viability, ATP luminescence, 18 h. Potency, µM (doses to about 46.1 µM), for inactives: at the highest dose activity change, negative = cytotoxicity, most hits filed as cytotoxic. 0.76% of 410,000 active. AID 588856
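HepG2 CAGA-GFP cells (1000/well, DMEM with 1% FBS) received compound, then TGF-beta at 500 pg/mL final, and were incubated 18 hours at 37 degrees C. Viability was read by CellTiter-Glo luminescence. Media-only wells were set as complete cell-killing and DMSO as no toxicity.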
VP16 counter = Gal4-VP16 reporter inhibition counter-screen; Drosophila S2 Gal4-VP16 UAS-luciferase, luminescence, 20 h; Potency, µM (series often up to 53.6 µM), for the others: at the highest dose activity, negative = inhibition, most hits filed as inhibitors; 3.5% of 310,000 active; AID 2546;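 further: Gal4-VP16 expression switched on by copper sulfate through the metallothionein promoter; on the % scale 0 is the no-effect control and ±100 the full control effect; nearly all actives have a fitted effect of over 50% in size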
TGFb inhibitor = blocks TGF-b signaling; HepG2 CAGA-GFP TGF-b/SMAD3 reporter, GFP fluorescence, 18 h; TGF-beta stimulated, 500 pg/mL final; Potency, µM (top dose mostly 46.1 µM), inactives show top-dose activity, negative = inhibition, actives largely listed as inhibitors; 1.2% of 410,000 active; further: on the % scale 0 is the no-effect control and ±100 the full control effect; nearly all actives have a fitted effect of over 65% in size
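HEPG2 CAGA-GFP, 1000 cells/well; 2 h settle, 37 C; cpd via pin tool; TGF-b 500 pg/mL final; 18 h, 37 C; GFP imaging ex488/em500-530; %Activity normalised to -TGF-b and +DMSO controls; CRC fit, curve class.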
ATXN viability = reduces viability in counter-screen for ATXN expression inhibitors. S2 cells (HEK-293 line with an ATXN2-luciferase reporter) viability, CellTiter-Fluor protease fluorescence, 24 h. Potency, µM (series often up to 56.7 µM), actives largely listed as cytotoxic. 0.49% of 400,000 active. AID 651635; further: nearly all actives have a fitted effect of over 40% in size
Active calls of the source: *; ! = repeats disagree; [ ] = another dose, or the depositor's remark. Hits are enriched below; roughly 6.3% of the tested compounds scored in any of these assays. The call rests on the fitted dose curve; in most records, active means well fitted curve in the direction sought with a large enough effect; inconclusive means small, poorly fitted or top-dose-only effect, or another doubt; inactive means no such curve, though single readings can be large; an effect the other way counts as inactive or inconclusive. Potency means the concentration at half of the fitted maximal effect.

How did Cc1ccc(-c2csc3ncnc(N4CCN(C(=O)c5ccco5)CC4)c23)cc1 do in these assays?
ATXN2 expr inh: -5.5%; HepG2 viability: -5.0%; TGFb inhibitor: inconclusive; ATXN viability: inactive

How did COc1cc(OC)c(/C=C/c2nc3ccccc3o2)c(OC)c1 do in these assays?
HepG2 viability: -37.4%; TGFb inhibitor: -7.9%

What do the screens show for `CCC(Sc1ccccn1)C(=O)Nc1cccc([N+](=O)[O-])c1` (stereo not drawn)?
ATXN2 expr inh: inconclusive; RORgamma inh: 15.8µM*; HepG2 viability: -13.7%; VP16 counter: inconclusive; TGFb inhibitor: -21.4%; ATXN viability: inactive

What do the screens show for `CSc1ccccc1NC(=S)Nc1ccccc1C(F)(F)F`?
ATXN2 expr inh: 4.2%; RORgamma inh: inconclusive; HepG2 viability: -11.1%; VP16 counter: 1.2%; TGFb inhibitor: -9.3%; ATXN viability: inactive

Results for COC(=O)C1=C(C)N(Cc2ccccc2)C(=S)N[C@H]1c1ccc(Br)cc1 ?
ATXN2 expr inh: inconclusive; RORgamma inh: 3.55µM*; HepG2 viability: -1.4%; VP16 counter: 12.6µM*; TGFb inhibitor: 12.6µM*; ATXN viability: inconclusive

Results for COc1c(OC(C)=O)ccc(/C=C/c2ccc3cccc(OC)c3n2)c1[N+](=O)[O-] ?
ATXN2 expr inh: 7.8%; RORgamma inh: inconclusive; HepG2 viability: -48.8%; VP16 counter: -16.7%; TGFb inhibitor: -9.1%; ATXN viability: inactive

How did COCCSc1nnc(NC(=O)CSCc2ccccc2)s1 do in these assays?
ATXN2 expr inh: 4.2%; RORgamma inh: 7.94µM*; HepG2 viability: -20.1%; VP16 counter: inconclusive; TGFb inhibitor: -3.4%; ATXN viability: inconclusive

How did CC(=O)Nc1nc2ccccc2n1CCOc1ccccc1 do in these assays?
ATXN2 expr inh: -15.1%; RORgamma inh: -20.1%; HepG2 viability: -34.9%; VP16 counter: -7.4%; TGFb inhibitor: 4.4%; ATXN viability: inactive

Results for Cc1[nH]n(C(N)=S)c(=O)c1N=Nc1ccc2ccccc2c1 ?
ATXN2 expr inh: 23.3%[11.3 µM]; RORgamma inh: 1µM*; HepG2 viability: -20.6%; VP16 counter: 3.98µM*; TGFb inhibitor: 1.4%; ATXN viability: inactive

What do the screens show for `CC(OC(=O)c1cccs1)C(=O)Nc1nc(-c2ccccc2)cs1` (stereo not drawn)?
ATXN2 expr inh: 36.1%; RORgamma inh: inconclusive; HepG2 viability: -22.6%; VP16 counter: 6.2%; TGFb inhibitor: inconclusive; ATXN viability: inactive

Results for Cc1ccc(C)c(Nc2nc3nonc3nc2Nc2cccc(C)c2C)c1 ?
ATXN2 expr inh: inconclusive; HepG2 viability: -44.7%; TGFb inhibitor: 6.31µM*

What do the screens show for `O=C(NC(=S)NCC1CCCO1)c1ccccc1Br` (stereo not drawn)?
ATXN2 expr inh: 1.6%; RORgamma inh: inconclusive; HepG2 viability: -0.6%; VP16 counter: -17.4%; TGFb inhibitor: -6.6%; ATXN viability: inactive

How did COc1cc(=O)n2c(c1C(=O)N1CCc3ccccc3C1)CCN(Cc1ccc(CO)o1)CC2 do in these assays?
ATXN viability: inactive

Results for CCc1ccc(NC(=O)COC(=O)c2ccccc2OCC(=O)N(C)C)cc1 ?
HepG2 viability: -38.0%; TGFb inhibitor: -30.0%

Results for CCn1c(C(=O)NCc2ccccc2Br)cc2oc3ccccc3c21 ?
ATXN2 expr inh: 57.3%; HepG2 viability: 12.6µM*; TGFb inhibitor: 41.5%; ATXN viability: inactive

Results for O=C(NC(=S)NCC1CCCO1)c1ccccc1[N+](=O)[O-] (stereo not drawn) ?
ATXN2 expr inh: -10.9%; RORgamma inh: 10µM*; HepG2 viability: 0.9%; VP16 counter: -10.8%; TGFb inhibitor: 10.8%; ATXN viability: inactive
